The full ranking holds about 140,000 sequences; the median of “enrichment ratio after two sorts for PhoP signalling” is about 0, and the highest 2% start at about 11. The list comes from a sample in which the highest values are over-represented; it also holds similar and randomly drawn sequences.

B1: PhoQ; a variant is named by its letters at X, in order, P23837 (parent)
chain: MKKLLRLFFPLSLRVRFLLATAAVVLVLSLAYGMVALIGYSVSFDKTTFRLLRGESNLFYTLAKWENNKLHVELPENIDKQSPTMTLIYDENGQLLWAQRDVPWLMKMIQPDWLKSNGFHEIEADVNDTSLLLSGDHSIQQQLQEVREDDDDAEMTHSVAVNVYPATSRMPKLTIVVVDTIPVELKSSYMVWSWFIYVLSANLLLVIPLLWVAAWWSLRPIEALAKEVRELEEHNRELLNPATTRELTSLVRNLNRLLKSERERYDKYRTTLTDLTHSLKTPLXXLQXXLRSLRSEKMSVSDAEPVMLEQISRISQQIGYYLHRASMRGGTLLSRELHPVAPLLDNLTSALNKVYQRKGVNISLDISPEISFVGEQNDFVEVMGNVLDNACKYCLEFVEISARQTDEHLYIVVEDDGPGIPLSKREVIFDRGQRVDTLRPGQGVGLAVAREITEQYEGKIVAGESMLGGARMEVIFGRQHSAPKDE

This test covers variants of B1. Nature of the test: enrichment ratio after two sorts for PhoP signalling (ratio (wild type AVST 3.29)); higher = more functional. The conditions noted are these: with PhoP (E. coli).
With VGGC, the enrichment ratio is no more than 0.25.

For the variant SRGC, the enrichment ratio is no more than 0.25.

For the variant TAGC, the enrichment ratio was 13.9.

Regarding KAGC, the enrichment ratio is no more than 0.25.

On to SSGC, for which the enrichment ratio was 13.8.

For the variant KSGC, the enrichment ratio is no more than 0.25.

With LTGC, the enrichment ratio is no more than 0.25.

Take TDGC: the enrichment ratio worked out at 17.1.

For FDGC, the enrichment ratio was no more than 0.25.

MLHI: the enrichment ratio was found to be 1.88.

For WSGR, the enrichment ratio is no more than 0.25.

Take TCPW: the enrichment ratio was no more than 0.25.

Take LTCV: the enrichment ratio was no more than 0.25.

For RIDL, the enrichment ratio is no more than 0.25.

For TYQH, the enrichment ratio is no more than 0.25.

Consider CKSI, for which the enrichment ratio was no more than 0.25.

For the variant WTRS, the enrichment ratio was no more than 0.25.

In the case of TFHR, the enrichment ratio was no more than 0.25.

Consider YNLV, for which the enrichment ratio is 1.85.

Turning to DWIL, the enrichment ratio was no more than 0.25.

On to FQII, for which the enrichment ratio was no more than 0.25.

TQII: the enrichment ratio is 15.7.

As to TQAY, the enrichment ratio came out at 17.

As for TQSY, the enrichment ratio came out at 12.3.

For FQAY, the enrichment ratio was no more than 0.25.

Take SHQY: the enrichment ratio is no more than 0.25.

Turning to NVSY, the enrichment ratio is no more than 0.25.

With DWSY, the enrichment ratio was no more than 0.25.

As to LAAY, the enrichment ratio is no more than 0.25.

For the variant TQID, the enrichment ratio is no more than 0.25.

Turning to THQY, the enrichment ratio was 15.

On to NHQY, for which the enrichment ratio is no more than 0.25.

As to EFDW, the enrichment ratio is no more than 0.25.

For DSGT, the enrichment ratio is no more than 0.25.

With HYAH, the enrichment ratio was no more than 0.25.

Consider YAPS, for which the enrichment ratio is 0.949.

As for YQLH, the enrichment ratio amounted to 0.516.

Regarding HVYR, the enrichment ratio was no more than 0.25.

Take LAQY: the enrichment ratio was no more than 0.25.

With TSQY, the enrichment ratio was determined as 13.5.

As for MMQY, the enrichment ratio was no more than 0.25.

In the case of TQEY, the enrichment ratio is no more than 0.25.

NVQY: the enrichment ratio was no more than 0.25.

Consider TVQY, for which the enrichment ratio worked out at 19.2.

Turning to KSQY, the enrichment ratio is no more than 0.25.

As to SPQY, the enrichment ratio was no more than 0.25.

On to TQQY, for which the enrichment ratio was determined as 15.1.

For VSHP, the enrichment ratio was no more than 0.25.

With ARTY, the enrichment ratio is no more than 0.25.

IGHH: the enrichment ratio amounted to 2.36.

As for LVAL, the enrichment ratio is no more than 0.25.

Consider YMKE, for which the enrichment ratio was no more than 0.25.

Take RLRC: the enrichment ratio is no more than 0.25.

For RSML, the enrichment ratio is no more than 0.25.

Regarding VYML, the enrichment ratio was no more than 0.25.

VTEL: the enrichment ratio is no more than 0.25.

Take VSML: the enrichment ratio amounted to 15.7.

As for VTML, the enrichment ratio was found to be 15.3.

On to YSML, for which the enrichment ratio stood at 14.4.

QSML: the enrichment ratio was 3.2.

Consider FSML, for which the enrichment ratio was 12.7.

For FQML, the enrichment ratio was found to be 0.396.

Take VFML: the enrichment ratio is no more than 0.25.

As for LPWT, the enrichment ratio was no more than 0.25.

Turning to DNAA, the enrichment ratio is no more than 0.25.

Consider DPIA, for which the enrichment ratio is no more than 0.25.

As to GRAC, the enrichment ratio was no more than 0.25.

On to NSML, for which the enrichment ratio amounted to 4.86.

For TSML, the enrichment ratio was 17.8.

For the variant KSML, the enrichment ratio was no more than 0.25.

In the case of PARS, the enrichment ratio was no more than 0.25.

As for QYPA, the enrichment ratio was no more than 0.25.

For the variant YART, the enrichment ratio was no more than 0.25.

As for QKCC, the enrichment ratio was no more than 0.25.

PVGG: the enrichment ratio is no more than 0.25.

In the case of KIGQ, the enrichment ratio is no more than 0.25.

As for TVGQ, the enrichment ratio stood at 15.3.

Regarding TVGG, the enrichment ratio stood at 16.2.

HCGQ: the enrichment ratio was no more than 0.25.

As for NVGG, the enrichment ratio was no more than 0.25.

Take ELLA: the enrichment ratio was no more than 0.25.

As for RCNM, the enrichment ratio was no more than 0.25.

For THRA, the enrichment ratio was no more than 0.25.

Take PAWH: the enrichment ratio was no more than 0.25.

Turning to THDV, the enrichment ratio is no more than 0.25.

Take RHTL: the enrichment ratio was no more than 0.25.

With TIQT, the enrichment ratio is 12.7.

Regarding GGCT, the enrichment ratio was determined as 15.6.

As to NEQT, the enrichment ratio is no more than 0.25.

On to GNCT, for which the enrichment ratio worked out at 10.8.

For the variant MKTS, the enrichment ratio is no more than 0.25.

In the case of KRQT, the enrichment ratio was no more than 0.25.

Turning to TKTS, the enrichment ratio amounted to 11.9.

On to TEQT, for which the enrichment ratio amounted to 23.1.

Turning to AKTS, the enrichment ratio is 5.9.

With TGCT, the enrichment ratio amounted to 1.82.

Turning to RIQT, the enrichment ratio is no more than 0.25.

Turning to AIQT, the enrichment ratio was no more than 0.25.

As for QLVG, the enrichment ratio is no more than 0.25.

ADVM: the enrichment ratio came to 6.88.

With KTVF, the enrichment ratio is no more than 0.25.

Regarding GTKH, the enrichment ratio was no more than 0.25.

For the variant IWLA, the enrichment ratio is no more than 0.25.

For TKCT, the enrichment ratio came out at 38.2.

For the variant ADQT, the enrichment ratio is no more than 0.25.

Consider KKCT, for which the enrichment ratio is no more than 0.25.

HKCT: the enrichment ratio is no more than 0.25.

Regarding HRCT, the enrichment ratio is no more than 0.25.

As to KRCT, the enrichment ratio is no more than 0.25.

In the case of TRCT, the enrichment ratio was 18.2.

For FDCT, the enrichment ratio is no more than 0.25.

For TDQT, the enrichment ratio was 34.2.

As for KDQT, the enrichment ratio is no more than 0.25.

With ADCT, the enrichment ratio was no more than 0.25.

For TDCT, the enrichment ratio turned out to be 14.8.

As for SNRN, the enrichment ratio was no more than 0.25.

On to VNAY, for which the enrichment ratio is no more than 0.25.

For the variant NARV, the enrichment ratio was no more than 0.25.

As for WLPG, the enrichment ratio is no more than 0.25.

LHMC: the enrichment ratio was no more than 0.25.

In the case of VHGV, the enrichment ratio is no more than 0.25.

Take KDPY: the enrichment ratio was no more than 0.25.

Regarding PSCV, the enrichment ratio was no more than 0.25.

For KSQT, the enrichment ratio was no more than 0.25.

Consider KKLT, for which the enrichment ratio is no more than 0.25.

On to KAQT, for which the enrichment ratio is no more than 0.25.

TKPT: the enrichment ratio was no more than 0.25.

With TKKT, the enrichment ratio was no more than 0.25.

Regarding TKLT, the enrichment ratio was 15.3.

With TKFT, the enrichment ratio was no more than 0.25.

TKAT: the enrichment ratio came to 14.5.

Take TKQT: the enrichment ratio was 11.7.

Take TDYD: the enrichment ratio is no more than 0.25.

With WDAF, the enrichment ratio is no more than 0.25.

In the case of YYHT, the enrichment ratio was no more than 0.25.

Regarding MRHT, the enrichment ratio is 0.477.

For the variant TEHT, the enrichment ratio was 27.2.

MMHT: the enrichment ratio was no more than 0.25.

Take QEHT: the enrichment ratio came out at 9.94.

As for NEHT, the enrichment ratio was no more than 0.25.

With MEHT, the enrichment ratio was 24.2.

For the variant KLHT, the enrichment ratio is no more than 0.25.

For MLHT, the enrichment ratio worked out at 11.5.

Take NWHY: the enrichment ratio was no more than 0.25.

Take TYIE: the enrichment ratio was no more than 0.25.

DLWY: the enrichment ratio is no more than 0.25.

Turning to KLWE, the enrichment ratio was no more than 0.25.

As for KHER, the enrichment ratio was no more than 0.25.

Take TVFL: the enrichment ratio was no more than 0.25.

As to LIMQ, the enrichment ratio is no more than 0.25.

As to NNDM, the enrichment ratio was no more than 0.25.

Regarding FCHM, the enrichment ratio is no more than 0.25.

YTSV: the enrichment ratio was no more than 0.25.

Consider KQSV, for which the enrichment ratio was no more than 0.25.

Regarding YDSV, the enrichment ratio was no more than 0.25.

As to TTSV, the enrichment ratio was determined as 15.8.

As to STSV, the enrichment ratio was determined as 9.12.

Take ATSV: the enrichment ratio stood at 12.7.

Regarding SWRT, the enrichment ratio is no more than 0.25.

For RRQV, the enrichment ratio is no more than 0.25.

VWEC: the enrichment ratio is no more than 0.25.

For METE, the enrichment ratio was no more than 0.25.

For TETA, the enrichment ratio was no more than 0.25.

With TETD, the enrichment ratio came to 2.04.

With TETI, the enrichment ratio was determined as 17.3.

TETK: the enrichment ratio was no more than 0.25.

On to TEPM, for which the enrichment ratio was no more than 0.25.

TETM: the enrichment ratio was found to be 22.4.

In the case of QETE, the enrichment ratio was no more than 0.25.

Regarding TETS, the enrichment ratio turned out to be 13.7.

In the case of TETR, the enrichment ratio is no more than 0.25.

TETE: the enrichment ratio stood at 18.8.

As to RPDP, the enrichment ratio is no more than 0.25.

Regarding MVRG, the enrichment ratio is no more than 0.25.

As for NTNY, the enrichment ratio was no more than 0.25.

Regarding LYEH, the enrichment ratio is no more than 0.25.

On to IGTK, for which the enrichment ratio was no more than 0.25.

Consider WQPW, for which the enrichment ratio is no more than 0.25.

Turning to PICS, the enrichment ratio was no more than 0.25.

For the variant DNDH, the enrichment ratio was no more than 0.25.

With WQRE, the enrichment ratio is no more than 0.25.

In the case of LRQP, the enrichment ratio was no more than 0.25.

As to HPHL, the enrichment ratio was no more than 0.25.

Regarding GFYA, the enrichment ratio was no more than 0.25.

Turning to DGSI, the enrichment ratio was no more than 0.25.

Consider GYWI, for which the enrichment ratio was no more than 0.25.

In the case of IGSE, the enrichment ratio was no more than 0.25.

Regarding TETG, the enrichment ratio was 35.8.

Consider QETG, for which the enrichment ratio was no more than 0.25.

Turning to METG, the enrichment ratio stood at 4.62.

As for SFGG, the enrichment ratio was no more than 0.25.

Turning to PIPY, the enrichment ratio is no more than 0.25.

Take KIVE: the enrichment ratio was no more than 0.25.

For EFFM, the enrichment ratio is no more than 0.25.

Consider KQSN, for which the enrichment ratio was no more than 0.25.

Regarding SSSN, the enrichment ratio amounted to 12.1.

Take STSN: the enrichment ratio was 11.3.

Consider YTSN, for which the enrichment ratio is no more than 0.25.

SQSN: the enrichment ratio was found to be 7.46.

For KSSN, the enrichment ratio was no more than 0.25.

SLSN: the enrichment ratio was 8.45.

NSSN: the enrichment ratio was no more than 0.25.

With SDSN, the enrichment ratio was no more than 0.25.

As for SRSN, the enrichment ratio is no more than 0.25.

As for SNSN, the enrichment ratio was 12.5.

For the variant SCSN, the enrichment ratio is 12.3.

These data come from a collection of fitness landscapes (doi:10.1126/science.1257360).
